Hits are enriched below; roughly 4.9% of the tested compounds scored in any of these assays.
NALP1 yeast inh – NALP1 inflammasome inhibitors in reconstituted yeast, colorimetric, S. cerevisiae, triplicate retest. S. cerevisiae NALP1/ASC/caspase-1 growth, X-gal OD620, 72 h. inhibition, % at 10 µM. 280,000 tested, 0.61% active. AID 2071, 2009; in the data active = inhibition mostly above about 24%, no sharp cut-off; inactive = mostly below about 32%
NALP3 yeast inh – NALP3 inflammasome inhibitors in reconstituted yeast, primary screen, luminescence, uHTS; Yeast reconstituted NLRP3/ASC/caspase-1, beta-gal luminescence, 24 h; inhibition, % at 10 µM; 330,000 tested, 0.39% active;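 active = inhibition of 50% or more; inactive = inhibition below 50%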;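 also: plate controls were induced DMSO wells for no effect and uninduced yeast grown without galactose for full effect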
SKKanGAS inh – S. pyogenes SKKanGAS growth inhibitors in kanamycin, primary screen, streptokinase expression inhibitor project, SKKanGAS strain, BacTiter-Glo luminescence; 6 h; inhibition, % at 7.5 µM; 300,000 tested, 1.3% active;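 active = mean replicate score, as percent of positive control median, at least 50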;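 also: strain carries kanamycin resistance gene driven by streptokinase promoter and grows in 40 µg/ml kanamycin; loss of luminescence reflects streptokinase promoter inhibition or plain growth inhibition; 0% = median of DMSO wells and 100% = positive control at its reference dose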
tim10-1 inh – growth inhibitors of tim10-1 mutant yeast, primary screen, luminescence, uHTS; S. cerevisiae tim10-1 ts strain growth, BacTiter-Glo, 24 h; 330,000 tested, 2.2% active; inhibition, % at 20 µM; AID 463190, 2010;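 active = inhibition of at least 40%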;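 also: mutant grown at 25 °C; 0% = DMSO wells with yeast and 100% = wells holding no yeast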
tim23-1 inh – growth inhibitors of tim23-1 mutant yeast, primary screen, luminescence, uHTS. inhibition, % at 20 µM. AID 463212, 2010. 330,000 tested, 1.3% active. S. cerevisiae tim23-1 growth, BacTiter-Glo luminescence, 24 h;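 active = growth inhibition of the mutant yeast at or above 50%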;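 also: temperature-sensitive mutant grown at 25 °C; plate controls were DMSO-treated mutant yeast for no effect and medium wells lacking yeast for full effect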
TIM10 inh – growth inhibitors of isogenic TIM10 control yeast, primary screen, counter-screen for tim10-1 yeast inhibitor project, luminescence, uHTS | AID 463195, 2010 | inhibition, % at 10 µM | 330,000 tested, 1.4% active | S. cerevisiae TIM10 strain growth, BacTiter-Glo luminescence, 24 h;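 active = inhibition of 40% or more at the single tested concentration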;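 also: wild-type TIM10 isogenic control strain grown at permissive 25 °C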
tim10-1 confirm – growth inhibitors of tim10-1 mutant yeast, confirmation, single concentration, luminescence, S. cerevisiae | 7,400 tested, 56% active | AID 463213, 2010 | inhibition, % at 20 µM | S. cerevisiae tim10-1 ts strain growth, BacTiter-Glo, 24 h | shares compounds with tim10-1 inh;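 active = inhibition of yeast growth at or above a set limit in either of two repeat tests at 20 µM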;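 also: tim10-1 mutant grown at permissive 25 °C to find synthetic lethal compounds; 0% = DMSO yeast wells and 100% = medium wells without yeast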
Active calls of the source: *; . = no result given.

SMILES	NALP1 yeast inh	NALP3 yeast inh	SKKanGAS inh	tim10-1 inh	tim23-1 inh	TIM10 inh	tim10-1 confirm
O=C(c1ccc(Cn2cc(Br)cn2)cc1)N1CCN(c2ccccc2)CC1	7.0	33.1	6.7	51.7*	43.8	31.5	44.0*
CCNC(=S)NN=C1CCC(C(C)(C)C)CC1 (stereo not given)	-3.8	16.0	1.7	28.2	15.0	-1.6	.
Cc1cc(C)n(CC(=O)NNC(=O)CC(C)c2ccccc2)n1 (stereo not given)	.	17.0	.	-12.2	-3.6	-3.9	.
CCOC(=O)C1=C(C)NC(C)=C(C(=O)OC)C1c1cccc(Cl)c1Cl (stereo not given)	10.2	8.2	-7.7	35.4	48.8	17.3	.
CCCC(=O)N(CCN1CCOCC1)c1nc2c(OC)ccc(C)c2s1	-4.2	17.4	1.2	10.3	1.4	3.4	.
COc1c(/C=C2\SC(=Nc3ccccc3Cl)NC2=O)cccc1[N+](=O)[O-]	4.6	31.3	15.8	43.7*	47.0	24.5	45.0*
COC(=O)c1sc(NC(=O)c2ccc(Cn3cc(Cl)cn3)o2)c(C#N)c1C	23.3	5.2	32.0	44.4*	19.6	13.2	30.0*
CC(C)NS(=O)(=O)c1ccc(Oc2ncc(C(F)(F)F)cc2Cl)cc1	26.1	8.5	-0.2	48.8*	19.7	8.2	25.6
Cc1cc(C)n2c(SCc3ccccc3Cl)nnc2n1	-11.4	22.8	21.9	42.8*	30.9	-1.8	17.3
Cc1ccc(C)c(N2CCN(S(=O)(=O)c3ccc4c(c3)NC(=O)CS4)CC2)c1	11.0	18.1	25.3	45.6*	39.2	11.6	9.8
Cc1cc(Cl)cc(Cl)c1OCCN1CCCC1	-2.1	14.8	-5.8	-16.1	-10.8	-3.7	.
O=C(CCN1CCOCC1)c1ccc2c(c1)OCCO2	13.8	-1.6	-7.4	8.3	12.0	12.9	.
COc1ccc(-n2cnnc2SCC(=O)N2CCN(c3ccccc3)CC2)cc1	-10.7	3.7	1.4	12.6	5.3	-3.6	.
O=[N+]([O-])c1ccc(N2CCCCCC2)c(S(=O)(=O)N2CCCCC2)c1	9.4	13.3	7.8	47.8*	44.8	18.8	30.1
O=[N+]([O-])c1ccc(Sc2cccc3cccnc23)c([N+](=O)[O-])c1	10.6	1.3	.	56.4*	49.6	29.8	57.0*
C=CCn1c(CCn2c3ccccc3c3ccccc32)n[nH]c1=S	1.3	11.8	1.0	43.4*	29.1	33.1	36.5*
COC(=O)C1CCN(C2CC(=O)N(c3cc(C)cc(C)c3)C2=O)CC1 (stereo not given)	30.9	4.9	7.6	40.5*	29.9	7.2	31.9*
COc1ccc(OCc2cc(C(=O)N3CCN(C4CCCC4)CC3)no2)c(Cl)c1	10.4	24.9	-1.0	43.3*	27.5	22.1	32.6*
COc1ccccc1N1CCN(C(=O)c2ccc(C(C)(C)C)cc2)CC1	12.8	7.9	3.4	49.6*	43.2	34.3	26.3
Cc1cccc(NC(=O)c2cc(-c3ccco3)nc3ccccc23)n1	-10.6	14.8	-8.3	41.0*	26.4	25.5	17.1
CCOC(=O)C1CCCN(C(=O)c2cc3cc4ccc(OC)cc4nc3o2)C1 (stereo not given)	8.7	-7.1	16.5	31.8	34.9	-4.1	.
CC(=O)c1nn(-c2cccc(Br)c2)cc1C(=O)c1ccco1	11.8	-1.2	-9.3	15.3	-3.8	-8.5	.
C=C(C)CNC(=S)N=Nc1c(O)[nH]c2ccc([N+](=O)[O-])cc12	-12.8	23.7	12.8	41.6*	27.3	20.1	18.7
CCOC(=O)C1CCCN(CCCc2ccccc2)C1 (stereo not given)	-16.9	10.6	-3.6	0.6	1.6	-6.6	.
CC(Oc1cccc(Br)c1)C(=O)NNC(=O)CCS(=O)(=O)c1ccccc1 (stereo not given)	.	7.0	.	6.5	7.4	6.0	.
SMILES	NALP1 yeast inh	NALP3 yeast inh	SKKanGAS inh	tim10-1 inh	tim23-1 inh	TIM10 inh	tim10-1 confirm
O=S(=O)(N1CCCCC1)N1CCN(CC(O)COc2ccc3cc(Br)ccc3c2)CC1 (stereo not given)	31.4	31.3	19.6	44.6*	19.2	36.0	26.4
Cn1c(N/N=C/c2cccs2)nc2c1c(=O)n(Cc1ccccc1)c(=O)n2C	10.3	8.8	8.3	40.3*	22.0	25.0	22.1
O=C(c1cc2c(s1)CCCCC2)N1CCN(c2ncccn2)CC1	-1.0	20.6	0.8	45.0*	35.6	17.8	29.0
CSC(C1CCCC1)n1nnc2ccccc21 (stereo not given)	.	-0.4	3.6	1.6	2.9	2.8	.
Cc1cc(C(=O)COc2ccccc2[N+](=O)[O-])c(C)n1C1CC1	10.8	2.8	-1.1	44.4*	23.1	21.2	27.3
CC(C)OC(=O)CSc1nc2cccnc2n1C1CCCCC1	18.9	-4.4	9.1	40.0	14.0	10.5	15.1
O=C(/C=C/Nc1ccccc1O)c1ccco1	11.3	21.7	2.6	-63.6	-30.1	-49.7	.
c1ccc(-c2noc(CN3CCN(C(c4ccccc4)c4ccccc4)CC3)n2)cc1	8.5	6.5	-4.1	44.5*	18.5	28.5	11.9
CCOC(=O)c1sc2nc(C)cc(C)c2c1N	18.2	7.1	-8.3	22.0	6.4	12.5	.
COc1cccc(-c2nn(C)c3sc(C(=O)NCc4ccc(C)cc4)cc23)c1	-2.0	15.4	20.1	17.5	7.0	20.9	.
CC(C)Cc1cc(CNC(=O)C2CCC(=O)N(Cc3cccc(C(F)(F)F)c3)C2)on1 (stereo not given)	5.5	-1.4	28.5	1.8	5.7	2.0	.
CCCN1C(=O)S/C(=C/c2ccc(N3CCOCC3)o2)C1=O	10.7	25.3	-1.5	41.1*	31.9	22.8	38.1*
CC1CCN(S(=O)(=O)c2ccc(NC(=O)Cc3cccs3)cc2)CC1	-27.8	0.7	5.5	54.1*	28.2	36.1	36.5*
OC(COc1ccc2cc(Br)ccc2c1)CN1CCN(c2ccccn2)CC1 (stereo not given)	13.4	46.6	12.7	41.3*	6.8	39.0	-40.0
CCc1ccc(CNC(=O)c2cc3c(C)nc4ccccc4c3o2)cc1	38.6	18.4	17.6	42.6*	42.7	-3.9	16.6
COc1ccc(S(=O)(=O)N2CCN(Cc3cc(=O)n4ccccc4n3)CC2)cc1	.	29.4	.	19.8	14.7	14.2	.
CCc1nc2c(c(=O)c3ccccc3n2C)c(=O)n1C1CCCCCC1	26.5	38.2	22.4	40.5*	45.1	-2.1	11.2
Oc1ccc(CNc2ccccc2)c2cccnc12	-17.1	-61.5	-2.9	25.6	-28.4	4.9	.

From PubChem
